Experimental data published in PubChem BioAssay (NCI).
“And” between values parts separate entries of the source, which are not always exact repeats. Equal entries are not always repeated. The panel holds about 83,000 compounds, 20% with a hit somewhere; the sample as a whole holds those more often.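 The endpoint reported here, percent growth, reads 100 for growth as untreated, 0 for no net growth and -100 for all cells dead.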 The source made the active and inactive calls.

tested on: CCRF-CEM leukemia; assay: NCI-60 one-dose screen, 48 h (100 = growth as untreated, 0 = no growth, -100 = all killed); conditions: 4.75 µM
Method: Growth inhibition of the CCRF-CEM human tumor cell line is measured as a screen for anti-cancer activity. Cells are grown in 96 well plates and exposed to the test compound for 48 hours. Compounds are tested at a single concentration, which is 10^-5 M for most compounds. The reported endpoint is percent growth (GI% or GIPRCNT), where numbers from 0 - 100% represent growth inhibition, and numbers from -100% - 0 represent cell death. For example, a value of 40 represents 60% growth inhibition. A value of 0 means no net growth occurred over the course of the experiment. A value of -40 indicates 40% of cells at the beginning of the experiment died by the end of the experiment. A value of -100 means all cells are dead at the end of the experiment.
NCI-60 Human Tumor Cell Lines Screen was performed using the standard one-dose NCI protocol, which is described in more detail at https://dtp.cancer.gov/discovery_development/nci-60/default.htm.
Compounds with GIPRCNT values below 10 were considered active. Activity score was based on GIPRCNT using the following formula: […]
Score is 0 for GIPRCNT values of 100 or above, 50 for GIPRCNT values of 0, and 100 for GIPRCNT values of -100.

SMILES | growth
CC(=O)OCC1OC([S-])C(OC(C)=O)C(OC(C)=O)C1OC(C)=O.[Au+].c1ccc(CN2[CH-]N(Cc3ccccc3)C(c3ccccc3)=C2c2ccccc2)cc1 | -21% (active)

same assay, conditions: 10 µM

SMILES | growth
CC(=O)OCC1OC([S-])C(OC(C)=O)C(OC(C)=O)C1OC(C)=O.[Au+].c1ccc(CN2[CH-]N(Cc3ccccc3)C(c3ccccc3)=C2c2ccccc2)cc1 | 17.4% (inactive)

same assay, conditions: 10 µM unless noted

SMILES | growth
CC1=C(C)C(=O)O[C@@H]([C@](C)(O)[C@]2(O)CC[C@@]3(O)[C@@H]4C[C@H]5O[C@]56CC=CC(=O)[C@]6(C)[C@H]4CC[C@]23C)C1 | -8.66% (active)
C=C[Se]CC(=O)/C=C/c1ccccc1 | 47.4% (inactive)
CC[C@H](C)[C@H](NC(=O)C12CC(NC)(C1)C2)C(=O)N(C)[C@H](C[C@@H](OC(C)=O)c1nc(C(=O)N[C@@H](Cc2ccccc2)C[C@H](C)C(=O)OC)cs1)C(C)C | 1.27% (active)
C=CC1CN2CCC1CC2C(O)c1ccnc2ccccc12 (stereo not given) | 304% (inactive)
Oc1ccccc1C=NCCN=Cc1ccccc1O | 90% (inactive)
O=C(O)c1cc([N+](=O)[O-])cc([N+](=O)[O-])c1 | 80.6% (inactive)
O=C(O)C1C(C(=O)O)C2(Cl)C(Cl)=C(Cl)C1(Cl)C2(Cl)Cl (stereo not given) | 1.8% (active) and 114% (inactive)
NC(=O)Oc1cc(OC(N)=O)cc(N(CCCl)CCCl)c1 | 13.4% (inactive)
Cc1cc(N(CCCl)CCCl)ccc1C=Nc1ccc(-c2csc(-c3ccccc3)n2)cc1 | 46.5% (inactive)
C[C@]12C[C@H](c3ccoc3)OC(=O)[C@H]1CC[C@@]1(C)[C@@H]2[C@H]2C=C[C@]1(O)C(=O)O2 | 96% (inactive)
CC(C)CCC1C(=O)NC(=O)NC1=O | 106% (inactive)
CC1(C)N=C(N)N=C(N)N1c1ccc(CCC(=O)Nc2ccc(S(=O)(=O)F)cc2)cc1 | 18.9% (inactive)
CCCCCCCCCCCCCCCC[N+](C)(C)Cc1ccccc1 | -22% (active) and -30.1% (active)
CC[C@H](C)[C@H]1O[C@]2(C=C[C@@H]1C)C[C@@H]1C[C@@H](C/C=C(\C)[C@@H](O[C@H]3C[C@H](OC)[C@@H](O[C@H]4C[C@H](OC)[C@@H](NC)[C@H](C)O4)[C@H](C)O3)[C@@H](C)/C=C/C=C3\CO[C@@H]4[C@H](O)C(C)=C[C@@H](C(=O)O1)[C@]34O)O2 | -43% (active)
Cc1cc[c-]cc1.Fc1c[c-]c(-c2ccccn2)c(F)c1.N#CCC[PH+](CCC#N)c1ccccc1.[Pt+2] | 10% (inactive)
CC1(C)C2CCC1(CS(=O)(=O)O)C(=O)C2 (stereo not given) | 96.1% (inactive) and 103% (inactive)
COc1ccc(C(C#N)C(C)=O)cc1 (stereo not given) | 98.6% (inactive)
O=C(NC1=NCC[Se]1)c1ccccc1O | 21.8% (inactive)
NC(=O)c1c(Br)c(Br)c(Br)c(Br)c1C(=O)O (tested in a mixture with another compound) | 35.5% (inactive) and 79.4% (inactive)

SMILES | growth
O=S(=O)(c1ccc(O)cc1)c1ccccc1O | 88.6% (inactive)
S=P(SP(=S)(c1ccccc1)c1ccccc1)(c1ccccc1)c1ccccc1 | -61.3% (active)
N#CC(C#N)=Cc1cccc(F)c1 | 101% (inactive)
Cc1cc(N(CCCl)CCCl)ccc1/C=N\NC(=O)c1cccnc1 | 60.2% (inactive) and 62.1% (inactive)
CC[C@H](C)[C@H](NC(=O)c1ncccn1)C(=O)N(C)[C@H](C[C@@H](OC(C)=O)c1nc(C(=O)N[C@@H](Cc2ccccc2)C[C@H](C)C(=O)OC)cs1)C(C)C | 10.4% (inactive)
CC(=O)C(N)Cc1ccccc1 (stereo not given) | 84.4% (inactive)
CO/N=C1\CC[C@]2(C)[C@H]3CC[C@]4(C)C(=O)CC[C@H]4[C@@H]3C[C@@H]3SC(N)=N[C@@]32C1 | 98.7% (inactive)
CCN1C(=O)NC(=O)C(C)(N2C(=O)c3c(F)c(F)c(F)c(F)c3C2=O)C1=O (stereo not given) | 19.5% (inactive)
CC1(C)C=Cc2c(ccc3c2[N+]([O-])=C2C3=C[C@@]34NC(=O)[C@]5(CCCN5C3=O)C[C@@H]4C2(C)C)O1 | 14.2% (inactive)
C[C@]12CCc3nc(-c4ccc(O)c(O)c4)sc3C1=CC[C@@H]1[C@@H]2CC[C@]2(C)C(=O)CC[C@@H]12 | 47.5% (inactive)
O=C(O)CNCP(=O)(O)O | 90.9% (inactive)
COC(=O)CCP(CCC(=O)OC)c1ccccc1 | 109% (inactive)
Cn1cc(-c2csc(-c3cn(CCCCN4CCOCC4)c4ccc(F)cc34)n2)c2cccnc21 | -59.6% (active)
CC1(C)S[C@H]2CC[C@H]3OC(=O)[C@@H]1N23 | 82.9% (inactive)
Cc1cc(NC(=O)NCCCOc2ccc(N3C(N)=NC(N)=NC3(C)C)cc2Cl)ccc1S(=O)(=O)F | 32.4% (inactive)
Cn1cc(C(=O)C[n+]2ccccc2)c2ccccc21 | 96.6% (inactive)
COc1cc(C=C2C(=O)NC(=O)NC2=O)ccc1O | 113% (inactive)
Cc1cc(Br)c([N+](=O)[O-])cc1[N+](=O)[O-] | 60.5% (inactive)
O=C(O)c1ccccc1N(CCO)CCCl | -3.53% (active)
